Vaccinia mCherry = qHTS for Stage-Specific Inhibitors of Vaccinia Orthopoxvirus: mCherry Reporter Primary qHTS; AID 720579, 2013; 310,000 compounds, 0.63% hits; Potency, µM (titrated, usually from 36.5 µM), for inactives: top-dose activity change, negative = inhibition, usual class: inhibitors; Vaccinia virus mCherry reporter infection, fluorescence; calls by dose curve; tested in A549 cells; note: potency is the fitted concentration of half-maximal effect; nearly all actives have a fitted effect of over 35% in size
LASV entry inh = qHTS for Inhibitors of binding or entry into cells for Lassa Virus | AID 540256, 2011 | Potency, µM (top dose mostly 37.9 µM), inactives show at the top dose activity change, negative = inhibition, hits mostly inhibitors | Lassa virus pseudotype entry inhibition, cell reporter | 300,000 compounds, 1.2% hits; calls by dose curve; tested in HEK293 cells; note: potency is the fitted concentration of half-maximal effect; nearly all actives have a fitted effect of over 50% in size
MARV entry inh = qHTS for inhibitors of binding or entry into cells for Marburg Virus; AID 540276, 2011; 300,000 compounds, 1.8% hits; Marburg virus pseudotyped entry inhibition, cell reporter; Potency, µM (series often up to 37.8 µM), without a hit: at the top dose activity change, negative = inhibition, most hits filed as inhibitors; calls by dose curve; tested in HEK293 cells; note: potency is the fitted concentration of half-maximal effect
FMDV antiviral = High Throughput Screening for Foot and Mouth Disease Virus Antivirals. FMDV antiviral cell-based qHTS. Potency, µM (titrated, usually from 57.9 µM), inactives show at the highest dose activity change, negative = inhibition, usual class: inhibitors. 410,000 compounds, 1.2% hits; calls by dose curve; tested in HEK293T cells; note: read-out not given here; potency is the fitted concentration of half-maximal effect; nearly all actives have a fitted effect of over 45% in size
Vaccinia Venus = qHTS for Stage-Specific Inhibitors of Vaccinia Orthopoxvirus: Venus Reporter Primary qHTS. Vaccinia virus Venus reporter expression, fluorescence. Potency, µM (series often up to 36.5 µM), without a hit: top-dose activity change, negative = inhibition, usual class: inhibitors. AID 720580, 2013. 330,000 compounds, 0.46% hits; calls by dose curve; tested in A549 cells; note: potency is the fitted concentration of half-maximal effect; nearly all actives have a fitted effect of over 30% in size
HCMV antiviral = qHTS Assay for inhibitors of the human cytomegalovirus (HCMV) | 410,000 compounds, 4.5% hits | HFF cells, HCMV-luciferase reporter, 72 h; stronger effect = lower value | AID 1259415, 2018 | activity change, negative = inhibition, % at 57.5 µM; in the data active = activity change below about -60%; inconclusive = no clear call, values can overlap the other calls; inactive = above about -39%
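After 16 h attachment at 37C, HFF cells received test compound and HCMV-luciferase (1 PFU/cell); reporter luminescence read 72 h later, data normalized against buffer-only and known inhibitor Salinomycin.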
Numbers without * were called inactive; i = inactive; ? = inconclusive; nt = not tested or not shown; [ ] = remark or other dose. The list is not random: actives were taken first. Their share in the collection is about 6.5%. % is set by controls: 0 for no effect and ±100 for the full control effect.

SMILES	Vaccinia mCherry	LASV entry inh	MARV entry inh	FMDV antiviral	Vaccinia Venus	HCMV antiviral
Cc1ccccc1N=C1Nc2ccc(Cl)cc2N[C@]12C[C@H]1CCCC(=O)N3CC[C@@H](C2)[C@@H]13	i	nt	nt	nt	-5%	nt
CCCCCCCCn1ccc(=N)cc1	-15%	?	?	?	-12%	?
Cc1cccc(C)c1OCC(=O)N[C@@H](Cc1ccccc1)[C@@H](O)C[C@H](Cc1ccccc1)NC(=O)[C@H](C(C)C)N1CCCNC1=O	i	nt	nt	nt	?	nt
COc1ccc(C(=O)N2CCC(c3nc(-c4ccc(S(=O)(=O)N5CCCC5)cc4)no3)CC2)cc1	?	-24%[46.1 µM]	?	-24%	-21%	-81*
CC(C)C[C@H]1CN=C(Nc2ccccc2)N1CC1CCC(C(C)(C)C)CC1 (some centres undefined)	28µM*	nt	nt	?	?	nt
c1nc(N2CCOCC2)c2cc(-c3ccoc3)ccc2n1	nt	nt	nt	1%	nt	nt
COc1cccc(Cn2c(=O)c(-c3cccs3)nc3cnc(N4CCN(C)CC4)nc32)c1	nt	nt	nt	13%	nt	nt
OC(COCC(F)(F)C(F)(F)C(F)(F)C(F)F)Cn1c2ccc(Cl)cc2c2cc(Cl)ccc21 (centres undefined)	?	?	?	?	11µM*	nt
C1=Nc2ccccc2/C1=C/c1ccccc1	-14%	nt	nt	nt	-6%	nt
CCOCCOC(=O)c1[nH]c2c(c1C)C(=O)CC(c1cccs1)C2 (centres undefined)	-7%	?	?	-25%	?	-81*
Oc1ccc(/C=N\Nc2nncc(-c3ccccc3)n2)cc1	?	nt	nt	-6%	-14%	-66*
COc1cc(OC)c(/C=C/c2cc(/C=C/c3c(OC)cc(OC)cc3OC)[n+](C)c3ccccc23)c(OC)c1	?	nt	nt	nt	-7%	nt
COc1ccc(Cn2ccnc2SCC(=O)NC2CCCCC2)cc1	-5%	?	-15%	-9%	-17%	-36
CN(C1CCCCC1)S(=O)(=O)c1ccc(NC(=S)NC(=O)c2cccs2)cc1	nt	-12%	18µM*	?	nt	-39
CC[C@@H](C)[C@H](C(CC(=O)N1CCCC1[C@@H](OC)[C@H](C)C(=O)N[C@H](Cc1ccccc1)c1nccs1)OC)N(C)C(=O)[C@H](NC(=O)[C@@H](C(C)C)N(C)C)C(C)C (some centres undefined)	-19%	?	-2%	-12%	?	-91*
Cc1nc(CN2CCN(C(=O)CC3(c4ccccc4Cl)CC(=O)N(C)C3=O)CC2)cs1 (centres undefined)	-7%	nt	nt	3%	2%	nt
O=C(CCCN1C(=O)/C(=C\c2ccccc2)SC1=S)Nc1cccc(C(=O)O)c1	i	0%	6%[46.1 µM]	-2%	2%	-16
CCN(CC)C(=O)c1cc(Cl)ccc1NC(=O)c1ccco1	-28%	nt	nt	-9%	-26%	1
Cc1cccc(C2C=C(c3ccc(C)c(C)c3)Nc3nnnn32)c1 (centres undefined)	-26%	-26%[46.1 µM]	nt	7%	-24%	25
Cc1ccc(S(=O)(=O)N2CCN(c3ncnc4scc(-c5ccccc5)c34)CC2)cc1	-18%	11µM*	?	-5%	-10%	0
COC(=O)c1ccc([C@H]2/C(=C(\O)c3ccc(OC)cc3)C(=O)C(=O)N2c2cc(C)on2)cc1	nt	nt	-24%[46.1 µM]	nt	nt	nt
O=C(O)c1ccccc1C(=O)Nc1ccc(Oc2cccc(C(F)(F)F)c2)nc1	0%	-29%[46.1 µM]	19%[46.1 µM]	3.2µM*	-15%	35
CCN(CC)CCCNC1=C(Cl)C(=O)c2ccccc2C1=O	?	?	?	28µM*	?	-94*
O=C(NC(=S)Nc1ccc(NC(=O)c2ccccc2)cc1)c1ccc(F)cc1	i	2%[46.1 µM]	-12%[46.1 µM]	-12%	-13%	?
CC1(C)Cc2c(C#N)c(NCc3ccco3)nc(-c3ccco3)c2CO1	nt	-20%	-8%	-22%	-9%	-13
SMILES	Vaccinia mCherry	LASV entry inh	MARV entry inh	FMDV antiviral	Vaccinia Venus	HCMV antiviral
C[n+]1cc2c3c(ccc2c2ccc4cc5c(cc4c21)OCO5)OCO3	11µM*	nt	0.89µM*	25µM*	10µM*	-98*
CSc1ccccc1C(=O)NCCc1ccc(S(=O)(=O)N2CCCCC2)cc1	nt	0%	18%	-5%	nt	-102*
N#C/C(=C/c1ccc(N2CCCC2)c([N+](=O)[O-])c1)c1nc2ccccc2[nH]1	nt	7%	15%	4%	nt	10
CCN(c1ccccc1)S(=O)(=O)c1cc(C(=O)Nc2ccc(F)c(F)c2)ccc1F	?	14µM*	?	11µM*	?	-91*
O=C(NCCCCC(NC(=O)c1ccccc1)C(=O)O)OCc1ccccc1 (centres undefined)	nt	nt	nt	nt	nt	59
CC(=O)Nc1ccccc1-c1nc(CNC(=O)c2ccc(F)c(F)c2)c(C)o1	i	nt	nt	-8%	-1%	nt
Cc1c(Cl)cccc1NC(=S)N1CCCN(Cc2ccc(F)cc2)C1	-19%	21%[46.1 µM]	4µM*	-11%	-13%	0
Cc1cc(Br)ccc1NC(=O)CNC(=O)Cn1ncc(Cl)c(Cl)c1=O	-4%	nt	-26%[46.1 µM]	6.3µM*	-8%	-101*
CCOC(=O)c1c(-c2ccccc2)csc1NC(=O)/C(C#N)=C/c1ccc(O)c(OC)c1	9%	-11%	4%	?	70%	-65*
O=C(CCl)N(c1ccccc1)c1c[nH]c2ccccc12	?	?	?	?	?	-103*
Cc1onc(-c2c(F)cccc2Cl)c1C(=O)Nc1nccs1	-20%	0%[46.1 µM]	?	-28%	-14%	?
CN(C)CCNc1ccc(CO)c2sc3ccc(O)cc3c(=O)c12	?	1µM*	0.89µM*	-16%	?	-97*
N#Cc1cc(Oc2cccc3cccnc23)c(-n2nnc3ccccc32)cc1C#N	nt	?	?	16µM*	nt	nt
Cc1ccc(-n2c(-c3cccs3)nc3nc4ccccc4nc32)cc1	nt	nt	nt	nt	nt	-63*
Clc1cccc(N2CCN(c3ncnc4c3nc3n4CCCC3)CC2)c1	-21%	4%[46.1 µM]	?	-6%	-10%	53
COCCN1C(=O)COCc2cc(-c3cnn(C)c3)ccc21	nt	nt	nt	nt	nt	21
Cc1cccc(NS(=O)(=O)c2c(C)nc3scc(C)n3c2=O)c1	-27%	-24%[46.1 µM]	-2%[46.1 µM]	20%	-21%	-70*
Cc1ccc(-c2cc(C(=O)N/N=C/c3ccc([N+](=O)[O-])o3)c3ccccc3n2)o1	?	?	?	-17%	?	-21
FC(F)(F)c1cc(-c2ccccc2)nc(N2CCCCCC2)n1	nt	-9%	18%	2%	9%	-21
COc1ccccc1CCC(=O)O	-9%	nt	nt	nt	-6%	nt
COCCn1c(=O)c(-c2ccc(Cl)cc2)nc2cnc(Nc3ccccc3)nc21	nt	nt	nt	-17%	nt	nt
COc1ccccc1/C=C/CN1CCCC(CO)(Cc2cccc(Cl)c2)C1 (centres undefined)	-8%	14µM*	13µM*	?	4%	-15

Screening results deposited in PubChem by National Center for Advancing Translational Sciences (NCATS).
